From publication PMC5540273 (PLoS ONE, 2017)

Assays:
Details in all cases: concentration: 1 μM, replicates: in singlicate; n = 1
TSSK1B = tested on: TSSK1B
TSSK3 = tested on: TSSK3
TTK = tested on: TTK
TXK = tested on: TXK
[1] = tested on: TYK2(JH1domain-catalytic)
[2] = tested on: TYK2(JH2domain-pseudokinase)
TYRO3 = tested on: TYRO3
ULK1 = tested on: ULK1
ULK2 = tested on: ULK2
ULK3 = tested on: ULK3
VEGFR2 = tested on: T1, VEGFR2
T1 construct: gene KDR

VPS34 = tested on: T2, VPS34
T2 construct: gene PIK3C3

VRK2 = tested on: VRK2
WEE1 = tested on: WEE1
WEE2 = tested on: WEE2
WNK1 = tested on: WNK1
WNK2 = tested on: WNK2
WNK3 = tested on: WNK3
WNK4 = tested on: WNK4
YANK1 = tested on: T3, YANK1
T3 construct: gene STK32A
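Note: KINOMEscan kinase panel screen.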

## COc1cccc(CNC(=O)NC2CCN(c3ccnc(Nc4ccc(F)cc4)n3)C2)c1 (centres unmarked) [GSK1379723]
TSSK1B
  %Inh: 1%
TSSK3
  %Inh: 16%
TTK
  %Inh: 17%
TXK
  %Inh: 100%
[1]
  %Inh: 20%
[2]
  %Inh: 22%
TYRO3
  %Inh: 17%
ULK1
  %Inh: 19%
ULK2
  %Inh: 1%
ULK3
  %Inh: 4%
VEGFR2
  %Inh: 1%
VPS34
  %Inh: 0%
VRK2
  %Inh: 0%
WEE1
  %Inh: 3%
WEE2
  %Inh: 12%
WNK1
  %Inh: 6%
WNK2
  %Inh: 13%
WNK3
  %Inh: 5%
WNK4
  %Inh: 7%
YANK1
  %Inh: 0%

## CN1c2ccc(-c3ccc(C(N)=O)cc3)cc2-c2[nH]ncc2S1(=O)=O
TSSK1B
  %Inh: 0%
TSSK3
  %Inh: 0%
TTK
  %Inh: 5%
TXK
  %Inh: 0%
[1]
  %Inh: 45%
[2]
  %Inh: 83%
TYRO3
  %Inh: 0%
ULK1
  %Inh: 0%
ULK2
  %Inh: 9%
ULK3
  %Inh: 6%
VEGFR2
  %Inh: 21%
VPS34
  %Inh: 0%
VRK2
  %Inh: 3%
WEE1
  %Inh: 14%
WEE2
  %Inh: 0%
WNK1
  %Inh: 6%
WNK2
  %Inh: 0%
WNK3
  %Inh: 4%
WNK4
  %Inh: 0%
YANK1
  %Inh: 0%

## COc1ccc(-c2coc3ccc(-c4nnc(C)o4)cc23)cc1
TSSK1B
  %Inh: 0%
TSSK3
  %Inh: 0%
TTK
  %Inh: 0%
TXK
  %Inh: 0%
[1]
  %Inh: 0%
[2]
  %Inh: 0%
TYRO3
  %Inh: 0%
ULK1
  %Inh: 0%
ULK2
  %Inh: 0%
ULK3
  %Inh: 0%
VEGFR2
  %Inh: 0%
VPS34
  %Inh: 0%
VRK2
  %Inh: 0%
WEE1
  %Inh: 0%
WEE2
  %Inh: 4%
WNK1
  %Inh: 0%
WNK2
  %Inh: 32%
WNK3
  %Inh: 0%
WNK4
  %Inh: 0%
YANK1
  %Inh: 0%

## CCc1ccc(-c2ccc3c(c2)-c2n[nH]cc2S(=O)(=O)N3C)cc1
TSSK1B
  %Inh: 0%
TSSK3
  %Inh: 0%
TTK
  %Inh: 0%
TXK
  %Inh: 14%
[1]
  %Inh: 0%
[2]
  %Inh: 5%
TYRO3
  %Inh: 0%
ULK1
  %Inh: 0%
ULK2
  %Inh: 0%
ULK3
  %Inh: 0%
VEGFR2
  %Inh: 0%
VPS34
  %Inh: 4%
VRK2
  %Inh: 0%
WEE1
  %Inh: 14%
WEE2
  %Inh: 0%
WNK1
  %Inh: 23%
WNK2
  %Inh: 2%
WNK3
  %Inh: 3%
WNK4
  %Inh: 0%
YANK1
  %Inh: 0%

## Fc1ccc(-c2nc[nH]c2-c2ccncc2)cc1 [SB-217360]
TSSK1B
  %Inh: 0%
TSSK3
  %Inh: 0%
TTK
  %Inh: 0%
TXK
  %Inh: 0%
[1]
  %Inh: 2%
[2]
  %Inh: 22%
TYRO3
  %Inh: 0%
ULK1
  %Inh: 20%
ULK2
  %Inh: 27%
ULK3
  %Inh: 16%
VEGFR2
  %Inh: 0%
VPS34
  %Inh: 26%
VRK2
  %Inh: 19%
WEE1
  %Inh: 4%
WEE2
  %Inh: 0%
WNK1
  %Inh: 11%
WNK2
  %Inh: 0%
WNK3
  %Inh: 9%
WNK4
  %Inh: 2%
YANK1
  %Inh: 7%

## Cc1ccc(NC(=O)Nc2ccc(Cl)cc2)cc1-c1ccc(C(=O)Nc2ccncc2)cc1 [GSK1398472]
TSSK1B
  %Inh: 0%
TSSK3
  %Inh: 11%
TTK
  %Inh: 0%
TXK
  %Inh: 47%
[1]
  %Inh: 62%
[2]
  %Inh: 13%
TYRO3
  %Inh: 4%
ULK1
  %Inh: 8%
ULK2
  %Inh: 0%
ULK3
  %Inh: 0%
VEGFR2
  %Inh: 9%
VPS34
  %Inh: 0%
VRK2
  %Inh: 0%
WEE1
  %Inh: 16%
WEE2
  %Inh: 5%
WNK1
  %Inh: 7%
WNK2
  %Inh: 0%
WNK3
  %Inh: 13%
WNK4
  %Inh: 23%
YANK1
  %Inh: 1%

## COc1ccc(Nc2nccc(-c3ccc(NC(=O)c4cc5cc(F)ccc5[nH]4)cc3)n2)cc1 [GSK1229496]
TSSK1B
  %Inh: 0%
TSSK3
  %Inh: 22%
TTK
  %Inh: 0%
TXK
  %Inh: 0%
[1]
  %Inh: 23%
[2]
  %Inh: 0%
TYRO3
  %Inh: 0%
ULK1
  %Inh: 0%
ULK2
  %Inh: 0%
ULK3
  %Inh: 8%
VEGFR2
  %Inh: 0%
VPS34
  %Inh: 2%
VRK2
  %Inh: 0%
WEE1
  %Inh: 7%
WEE2
  %Inh: 0%
WNK1
  %Inh: 0%
WNK2
  %Inh: 14%
WNK3
  %Inh: 18%
WNK4
  %Inh: 51%
YANK1
  %Inh: 0%

## CCCCc1nn2ncccc2c1-c1ccnc(NC2CC2)n1 [GW684374]
TSSK1B
  %Inh: 0%
TSSK3
  %Inh: 9%
TTK
  %Inh: 0%
TXK
  %Inh: 0%
[1]
  %Inh: 6%
[2]
  %Inh: 32%
TYRO3
  %Inh: 0%
ULK1
  %Inh: 0%
ULK2
  %Inh: 0%
ULK3
  %Inh: 0%
VEGFR2
  %Inh: 0%
VPS34
  %Inh: 0%
VRK2
  %Inh: 4%
WEE1
  %Inh: 34%
WEE2
  %Inh: 0%
WNK1
  %Inh: 3%
WNK2
  %Inh: 15%
WNK3
  %Inh: 26%
WNK4
  %Inh: 14%
YANK1
  %Inh: 6%

## COc1ccc(CSc2nnc(-c3ccc4nccn4c3)o2)cc1C(F)(F)F
TSSK1B
  %Inh: 0%
TSSK3
  %Inh: 1%
TTK
  %Inh: 64%
TXK
  %Inh: 6%
[1]
  %Inh: 8%
[2]
  %Inh: 5%
TYRO3
  %Inh: 3%
ULK1
  %Inh: 0%
ULK2
  %Inh: 4%
ULK3
  %Inh: 0%
VEGFR2
  %Inh: 10%
VPS34
  %Inh: 7%
VRK2
  %Inh: 7%
WEE1
  %Inh: 9%
WEE2
  %Inh: 0%
WNK1
  %Inh: 0%
WNK2
  %Inh: 0%
WNK3
  %Inh: 0%
WNK4
  %Inh: 2%
YANK1
  %Inh: 20%

## COC(=O)c1cccc(NC(=O)NC2CCN(c3ccnc(Nc4ccc(F)cc4)n3)C2)c1 (centres unmarked) [GSK1379725]
TSSK1B
  %Inh: 0%
TSSK3
  %Inh: 3%
TTK
  %Inh: 0%
TXK
  %Inh: 0%
[1]
  %Inh: 0%
[2]
  %Inh: 23%
TYRO3
  %Inh: 0%
ULK1
  %Inh: 15%
ULK2
  %Inh: 0%
ULK3
  %Inh: 12%
VEGFR2
  %Inh: 0%
VPS34
  %Inh: 0%
VRK2
  %Inh: 0%
WEE1
  %Inh: 16%
WEE2
  %Inh: 5%
WNK1
  %Inh: 0%
WNK2
  %Inh: 18%
WNK3
  %Inh: 27%
WNK4
  %Inh: 0%
YANK1
  %Inh: 0%
